Compound activity: PubChem, several laboratories
HDAC3 inh: human HDAC3 inhibition. O15379. recombinant HDAC3, fluorogenic peptide/trypsin coupled, fluorescence. inhibition, % at 8.3 µM. 0.15% of 320,000 active. AID 2718; in the data active = inhibition above about 26%, passing the limit was not always enough; inconclusive = no clear call, values can overlap the other calls
Target sequence (O15379 whole entry, looked up): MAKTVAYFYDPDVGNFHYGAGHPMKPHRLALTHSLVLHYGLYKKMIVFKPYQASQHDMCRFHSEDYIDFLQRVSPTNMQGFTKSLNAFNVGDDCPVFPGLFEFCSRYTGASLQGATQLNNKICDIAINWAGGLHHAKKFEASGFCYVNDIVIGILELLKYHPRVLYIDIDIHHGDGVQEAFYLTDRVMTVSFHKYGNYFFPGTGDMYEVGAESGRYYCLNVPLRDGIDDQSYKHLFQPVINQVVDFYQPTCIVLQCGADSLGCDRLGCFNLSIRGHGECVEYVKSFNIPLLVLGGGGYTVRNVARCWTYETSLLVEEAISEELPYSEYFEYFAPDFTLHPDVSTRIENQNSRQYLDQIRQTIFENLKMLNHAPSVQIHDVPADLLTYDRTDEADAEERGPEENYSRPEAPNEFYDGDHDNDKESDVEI
LANA-H2B inh: blocks KSHV LANA binding to histone H2A/H2B | cell-free LANA-H2A/H2B peptide, fluorescence polarization | inhibition, % (test concentration not listed) | AID 2629 | 0.6% of 320,000 active | Q9QR71; in the data active = inhibition mostly above about 10%, no sharp cut-off; inactive = mostly below about 6.7%
IDE act: IDE (human) activation, cell-based; HEK cells, FAbeta-B cleavage, fluorescence polarization; 0% vehicle, 100% cell-free pure enzyme wells; activation, % at 5.96 µM; 0.073% of 340,000 active;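 active = activation above the mean of all tested compounds plus 3 SD, set per screening campaign, cut at about 17% in these data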
IDE cell inh: cellular human IDE inhibition; 0.41% of 320,000 active; AID 434962; inhibition, % at 5.59 µM; P14735; HEK cells, FAbetaB cleavage, fluorescence polarization;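 active = percent inhibition above the average of all tested compounds plus 3 SD, set per screening campaign, cut at about 16% in these data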;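 also: IDE supplied by intact live HEK cells; FP after avidin binding of uncleaved biotin substrate so inhibition keeps polarization high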
Of the large screens only hits and unclear results are named; the others gave an inactive call; ! = a repeat was not active. Shown are actives, neighbours in structure and some others; about 1.1% of the full set was active somewhere.

CCCCCCC(=O)N(O)C1CC(=O)N(c2ccc(Cl)cc2)C1=O (stereo not drawn)	HDAC3 inh 62.9
Cc1cc(C)cc(-n2ccnc2SCC(=O)c2c(N)n(C3CC3)c(=O)[nH]c2=O)c1	none
O=C1/C(=C\c2ccc(O)c(O)c2)SC(=S)N1Cc1ccccc1	none (no result: IDE cell inh)
CCN(CC)c1ccc(SS(=O)(=O)O)cc1	LANA-H2B inh 35.0!
O=C(O)c1ccc(CS(=O)c2cccc(C(F)(F)F)c2)o1 (stereo not drawn)	LANA-H2B inh 119.1
COc1ccccc1NC(=O)CC1C(=O)Nc2ccccc2N1C(=O)c1ccccc1 (stereo not drawn)	none
CN(C)S(=O)(=O)n1cc(/C=C(\NC(=O)c2ccccc2Cl)C(=O)NCCN2CCOCC2)c2ccccc21	none
CCN(Cc1nc2cc(Cl)ccc2c(=O)[nH]1)C(=O)c1cccc(OCc2c(C)noc2C)c1	LANA-H2B inh 90.9
CCOC(=O)C1CCCN(C(=O)/C=C/c2ccccc2[N+](=O)[O-])C1 (stereo not drawn)	none
CC(C)c1ccc(C(=O)NNC(=O)C2C3CCC(C3)C2C(=O)O)cc1 (stereo not drawn)	none (no result: IDE act)
Cc1cc(OCC(=O)C(C)(C)C)c2c(-c3ccccc3)cc(=O)oc2c1	none
CCN(CC1CCCO1)C(=O)C1CCN(C2CCN(Cc3ccccc3C)CC2)CC1 (stereo not drawn)	none
Cc1ccc2c(c1)[C@H]1[C@H](CO2)[C@H](c2ccccc2)[C@]2(C)C(=O)N(C)CC(=O)N12	none (no result: HDAC3 inh, LANA-H2B inh, IDE cell inh)
CC1=C(C(=O)OCC2CCCO2)C(c2coc3ccccc3c2=O)C2=C(CCCC2=O)N1 (stereo not drawn)	none
CCOC(=O)c1ccc(NC(=O)c2ccccc2N(C)S(=O)(=O)c2ccccc2)cc1	none
Cc1cccn2c(CN3CCNC(=O)CC3)c(C(=O)N(C)CCc3ccccc3)nc12	none
Cc1ccc(C(=O)N2CCN(c3ccccc3F)CC2)cc1S(=O)(=O)N1CCOCC1	none
Cc1ccccc1-n1nc(C)c(N=O)c1N	LANA-H2B inh 30
O=C(N/N=C/c1ccc(OCC(=O)N2CCCC2)cc1)C(=O)NC1CC1	LANA-H2B inh 26.0
CSC(=NC#N)N1CCN(c2ccccn2)CC1	LANA-H2B inh 30.0
CCCc1nnc(NS(=O)(=O)c2ccc(OC)cc2)s1	LANA-H2B inh 15
CC(C)C[C@H](NC(=O)c1cc2cc(Cl)ccc2n1C)C(=O)N1CCC(C(=O)O)CC1	none (no result: IDE cell inh)
COc1ccc(Oc2cccc(Cl)c2CNC(=O)c2ccccc2C(=O)O)cc1	none (no result: IDE act)
N#Cc1cc2c([nH]c1=O)CCCC2	LANA-H2B inh 9.1
CCOC(=O)C1C(=O)OC2(CCOC(C)(C)C2)C1C(=O)OCC (stereo not drawn)	LANA-H2B inh 29.1
CC1(C)CC(=O)C2=C(C1)NC(=S)C(C#N)C21CCCCC1 (stereo not drawn)	HDAC3 inh 39.4
Nc1ncnc2c1nc(Br)n2[C@@H]1O[C@@H]2COP(=O)(O)O[C@H]2[C@H]1O	none
CCn1c(NC(=O)c2ccc(C)cc2)c2ccccc2nc1=O	none
CCN(CC)C(=O)c1ccc(S(=O)(=O)c2ccccc2)cc1	LANA-H2B inh active
C#CCOCCOCCOCCNc1nc(N2CCN(C(=O)CCCCCCCCCCNC(=O)[C@H](CCCCN)n3cc(C)nn3)CC2)nc(N2CCN(C(=O)CCCCCCCCCCNC(=O)[C@@H]([C@H](C)CC)n3cc(CCCCCN)nn3)CC2)n1	HDAC3 inh 30.6, IDE act 39.2
Oc1ccc(Cl)cc1CNc1cnc2ccccc2c1	none
c1cncc(CNc2c3c(nc4nnnn24)CCCC3)c1	LANA-H2B inh 18
Cc1ccccc1C(=O)Nc1ccnc(-c2ccncc2)n1	none
COc1ccc(CNC(=O)CN(c2ccccc2OC)S(=O)(=O)c2cccs2)cc1	none
O=C(NCc1ccccc1)C1CCCC1	none (no result: IDE act)
C#CCOCCOCCOCCNc1nc(N2CCN(C(=O)CCCCCCCCCCNC(=O)[C@H](CCCCN)n3cc(CCO)nn3)CC2)nc(N2CCN(C(=O)CCCCCCCCCCNC(=O)[C@@H]([C@H](C)O)n3cc(C)nn3)CC2)n1	none
c1ccc([C@H]2CN3C(=N2)Sc2ccccc23)cc1	none
COc1cc(/C=N/NC(=O)C(NC(=O)c2ccccc2)c2n[nH]c(=O)c3ccccc23)ccc1OCC(N)=O (stereo not drawn)	LANA-H2B inh 22.4
COc1ccc(/C=C2\SC(=S)N(CC(=O)N(C)C3CCS(=O)(=O)C3)C2=O)cc1 (stereo not drawn)	LANA-H2B inh 14.1
O=C(Nc1ccc(Cl)c(Cl)c1)Nc1cc(C(=O)NC2CC2)ccc1Cl	LANA-H2B inh 16.7 (no result: IDE act)
CC(Cn1cncn1)NC(=O)c1cc(COc2cccc(C(F)(F)F)c2)on1 (stereo not drawn)	none
C=CCC[C@H](Cc1ccc(F)cc1)C(=O)OC[C@H](Cc1c[nH]c2ccccc12)NC(=O)[C@@H](CC=C)CC(=O)N(CCO)Cc1ccccc1	none
O=C(O)CCC(=O)Nc1ccc(OCC(=O)O)cc1	none
CCCCCCC(=O)N(O)C1CC(=O)N(c2ccc(C)cc2)C1=O (stereo not drawn)	HDAC3 inh inconclusive
